# Measurements as given in PubChem BioAssay (EPA / NIEHS).
# “And” between values parts separate entries of the source, which are not always exact repeats. Identical values can stand only once. Some structures have more than one record in an assay (separate samples or runs), and their calls can disagree. The source made the active and inactive calls. How the source made its calls: active means hit-call score of the fitted dose curve at least 0.9, where 1 is the maximum; inactive means score below 0.9.
# What was measured:
# Details in all cases: mRNA level, 48 h; actives raise or lower the signal
# [1] = read-out: Bcl-2 (BAD) gene, BAD (gene 572); assay: LTEA_HepaRG_BAD: Life Technologies and Expression Analysis (LTEA) Assay for Bcl-2 (BAD) gene using HepaRG (AID 2283469)
# In short: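 Activity values reflect up- or down-regulation of BAD mRNA in human HepaRG hepatic cells treated 48 h in serum-free medium, with eight-point half-log dosing capped at 100 uM and 0.5% DMSO vehicle.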
# [2] = read-out: Bcl-2 (BAX) gene, BAX (gene 581); assay: LTEA_HepaRG_BAX: Life Technologies and Expression Analysis (LTEA) Assay for Bcl-2 (BAX) gene using HepaRG (AID 2283470)
# In short: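 Human HepaRG cells treated in duplicate for 48 h across eight concentrations (max 100 uM, 0.5% DMSO); BAX expression measured by qRT-PCR.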
# [3] = read-out: adenosine kinase (ADK) gene, ADK (gene 132); assay: LTEA_HepaRG_ADK: Life Technologies and Expression Analysis (LTEA) Assay for adenosine kinase (ADK) gene using HepaRG (AID 2283471)
# In short: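 Differentiated HepaRG cells dosed 48 h in serum-free induction medium, 0.5% DMSO vehicle, eight half-log concentrations from 100 uM, in duplicate. ADK mRNA by TaqMan qRT-PCR normalised to ACTB, GAPDH, POLR2A; bidirectional fit versus DMSO.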
# [4] = read-out: Alpha-fetoprotein (AFP) gene, AFP (gene 174); assay: LTEA_HepaRG_AFP: Life Technologies and Expression Analysis (LTEA) Assay for Alpha-fetoprotein (AFP) gene using HepaRG (AID 2283472)
# In short: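 Measures AFP mRNA change in HepaRG after 48 h chemical exposure (8 half-log concentrations, highest 100 uM, 0.5% DMSO). Fold change relative to DMSO, fitted in both directions.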
# BCL2L11 (gene 10018) = assay: LTEA_HepaRG_BCL2L11: Life Technologies and Expression Analysis (LTEA) Assay for Bcl-2 (BCL2L11) gene using HepaRG (AID 2283473)
# In short: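 HepaRG, 48 h exposure, 8-pt half-log series from 100 uM in 0.5% DMSO, duplicates; qRT-PCR (Fluidigm TaqMan) for BCL2L11, housekeeping-normalized; bidirectional curve fit relative to DMSO baseline.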
# [5] = read-out: Apolipoprotein A-V (APOA5) gene, APOA5 (gene 116519); assay: LTEA_HepaRG_APOA5: Life Technologies and Expression Analysis (LTEA) Assay for Apolipoprotein A-V (APOA5) gene using HepaRG (AID 2283474)
# In short: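 HepaRG, 48 h chemical exposure in serum-free induction medium, 8-pt half-log series (top 100 uM), 0.5% DMSO vehicle, duplicates. Readout: APOA5 mRNA by qRT-PCR, housekeeping-normalized; bidirectional fit vs DMSO baseline.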
# [6] = read-out: Apoptosis regulator Bcl-2 (Homo sapiens) (UniProt P10415); assay: LTEA_HepaRG_BCL2: Life Technologies and Expression Analysis (LTEA) Assay for Bcl-2 gene using HepaRG (AID 2283475)
# In short: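 Each chemical was tested in duplicate on HepaRG cultures held in serum-free induction medium for 48 h, highest concentration 100 uM with half-log dilutions. Transcript levels came from multiplexed qRT-PCR, normalised to housekeeping genes; activity was scored in either direction relative to DMSO.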
# [7] = read-out: Bcl-2 (BID) gene, BID (gene 637); assay: LTEA_HepaRG_BID: Life Technologies and Expression Analysis (LTEA) Assay for Bcl-2 (BID) gene using HepaRG (AID 2283476)
# In short: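 Assay used HepaRG hepatic cells treated 48 h in serum-free medium with half-log dilutions from 100 uM. Endpoint: BID mRNA, qRT-PCR, normalized to ACTB/GAPDH/POLR2A.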
# Caspase-3 (Homo sapiens) = Caspase-3 (Homo sapiens) (UniProt P42574); assay: LTEA_HepaRG_CASP3: Life Technologies and Expression Analysis (LTEA) Assay for cysteine-aspartic acid protease (CASP3) using HepaRG (AID 2283477)
# Chain of Caspase-3 (Homo sapiens) (P42574 whole entry, looked up): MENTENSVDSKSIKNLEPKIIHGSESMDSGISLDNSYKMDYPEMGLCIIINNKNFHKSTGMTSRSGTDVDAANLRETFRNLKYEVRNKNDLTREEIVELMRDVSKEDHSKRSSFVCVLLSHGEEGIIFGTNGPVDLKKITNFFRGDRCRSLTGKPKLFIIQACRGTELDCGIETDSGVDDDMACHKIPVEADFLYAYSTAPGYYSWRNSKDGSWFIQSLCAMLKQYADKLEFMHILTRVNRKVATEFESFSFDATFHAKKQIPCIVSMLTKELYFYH
# In short: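 HepaRG, 48 h exposure, 8 conc. (top 100 uM, half-log steps, duplicate), 0.5% DMSO vehicle; qRT-PCR of CASP3 transcript, housekeeping-normalised (ACTB/GAPDH/POLR2A); bidirectional curve fit vs DMSO baseline.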
# [8] = read-out: Cytochrome P450 (CYP1A2), CYP1A2 (gene 1544); assay: LTEA_HepaRG_CYP1A2: Life Technologies and Expression Analysis (LTEA) Assay for Cytochrome P450 (CYP1A2) using HepaRG (AID 2283479)
# In short: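 HepaRG, 48 h exposure, top 100 uM, half-log 8-pt, 0.5% DMSO vehicle, duplicates. Readout: TaqMan qRT-PCR of CYP1A2 mRNA, housekeeping-normalized (ACTB/GAPDH/POLR2A). Gain/loss fit relative to DMSO baseline.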
# [9] = read-out: cysteine-aspartic acid protease (CASP8), CASP8 (gene 841); assay: LTEA_HepaRG_CASP8: Life Technologies and Expression Analysis (LTEA) Assay for cysteine-aspartic acid protease (CASP8) using HepaRG (AID 2283480)
# In short: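 Concentration-response in duplicate up to 100 uM (half-log steps, 0.5% DMSO) on differentiated HepaRG cultures for 48 h. Expression change of CASP8 mRNA is determined by TaqMan qRT-PCR with housekeeping-gene normalization.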
# [10] = read-out: Cytochrome P450 (CYP2B6), CYP2B6 (gene 1555); assay: LTEA_HepaRG_CYP2B6: Life Technologies and Expression Analysis (LTEA) Assay for Cytochrome P450 (CYP2B6) using HepaRG (AID 2283481)
# In short: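 Read-out is CYP2B6 mRNA by TaqMan qRT-PCR, normalized to three housekeeping genes and fitted bidirectionally against 0.5% DMSO baseline. Human HepaRG cells received test chemicals for 48 h, top concentration 100 uM, half-log dilutions.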
# [11] = read-out: Cytochrome P450 2C19 (Homo sapiens) (UniProt P33261); assay: LTEA_HepaRG_CYP2C19: Life Technologies and Expression Analysis (LTEA) Assay for CYP2C19 using HepaRG (AID 2283482)
# In short: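 HepaRG, 48 h chemical exposure, 8-pt half-log series from 100 uM in 0.5% DMSO, duplicates. Readout: CYP2C19 mRNA by TaqMan qRT-PCR, housekeeping-normalized. Bidirectional fit vs DMSO baseline; phenobarbital 1mM as induction control.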
# CYP2C8 (gene 1558) = assay: LTEA_HepaRG_CYP2C8: Life Technologies and Expression Analysis (LTEA) Assay for CYP2C8 using HepaRG (AID 2283483)
# In short: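 This is a transcriptional endpoint in HepaRG cultures: 48 h exposure, highest concentration 100 uM. CYP2C8 mRNA is quantified by TaqMan qRT-PCR.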
# CYP2C9 (gene 1559) = assay: LTEA_HepaRG_CYP2C9: Life Technologies and Expression Analysis (LTEA) Assay for CYP2C9 using HepaRG (AID 2283484)
# In short: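 Eight-point concentration-response (highest 100 uM, half-log dilutions) in HepaRG cells for 48 h; CYP2C9 expression by qRT-PCR normalized to ACTB, GAPDH, POLR2A. Bidirectional fit, DMSO baseline.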
# CYP2E1 (gene 1571) = assay: LTEA_HepaRG_CYP2E1: Life Technologies and Expression Analysis (LTEA) Assay for CYP2E1 using HepaRG (AID 2283485)
# In short: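 Assay uses 48 h exposure of HepaRG hepatic cells, eight concentrations to 100 uM. Expression of CYP2E1 is quantified by TaqMan qRT-PCR with ACTB, GAPDH and POLR2A normalization; curves fitted in both directions relative to vehicle.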
# CYP4A11 (gene 1579) = assay: LTEA_HepaRG_CYP4A11: Life Technologies and Expression Analysis (LTEA) Assay for CYP4A11 using HepaRG (AID 2283486)
# In short: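 CYP4A11 transcript levels were quantified by TaqMan qRT-PCR after HepaRG human liver cells were treated for 48 hours with test chemicals (top 100 uM, half-log dilutions, 0.5% DMSO). Gain or loss of signal was fitted relative to DMSO.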
# [12] = read-out: Cytochrome P450 3A4 (Homo sapiens) (UniProt P08684); assay: LTEA_HepaRG_CYP3A4: Life Technologies and Expression Analysis (LTEA) Assay for CYP3A4 using HepaRG (AID 2283487)
# In short: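 Differentiated HepaRG cells in serum-free induction medium exposed in duplicate for 48 h to 8 half-log concentrations up to 100 uM in 0.5% DMSO. CYP3A4 mRNA measured by qRT-PCR normalized to ACTB, GAPDH and POLR2A; bidirectional fit versus DMSO.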
# [13] = read-out: DNA damage-inducible transcript 3 (DDIT3), DDIT3 (gene 1649); assay: LTEA_HepaRG_DDIT3: Life Technologies and Expression Analysis (LTEA) Assay for DNA damage-inducible transcript 3 (DDIT3) using HepaRG (AID 2283488)
# In short: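 Eight-point concentration-response (100 uM highest, half-log dilutions) in HepaRG, 48 h, duplicate wells. Endpoint: qRT-PCR mRNA, normalized (ACTB, GAPDH, POLR2A), bidirectional fitting with DMSO as baseline.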
# [14] = read-out: Cytochrome P450 (CYP24A1), CYP24A1 (gene 1591); assay: LTEA_HepaRG_CYP24A1: Life Technologies and Expression Analysis (LTEA) Assay for Cytochrome P450 (CYP24A1) using HepaRG (AID 2283478)
# In short: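 qRT-PCR read-out: CYP24A1 transcript levels normalized to three housekeeping genes, bidirectional curve fits against 0.5% DMSO baseline. Human HepaRG cells treated 48 h with chemicals at eight concentrations from 100 uM in half-log steps.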
# Chain of Cytochrome P450 3A4 (Homo sapiens) (P08684 whole entry, looked up): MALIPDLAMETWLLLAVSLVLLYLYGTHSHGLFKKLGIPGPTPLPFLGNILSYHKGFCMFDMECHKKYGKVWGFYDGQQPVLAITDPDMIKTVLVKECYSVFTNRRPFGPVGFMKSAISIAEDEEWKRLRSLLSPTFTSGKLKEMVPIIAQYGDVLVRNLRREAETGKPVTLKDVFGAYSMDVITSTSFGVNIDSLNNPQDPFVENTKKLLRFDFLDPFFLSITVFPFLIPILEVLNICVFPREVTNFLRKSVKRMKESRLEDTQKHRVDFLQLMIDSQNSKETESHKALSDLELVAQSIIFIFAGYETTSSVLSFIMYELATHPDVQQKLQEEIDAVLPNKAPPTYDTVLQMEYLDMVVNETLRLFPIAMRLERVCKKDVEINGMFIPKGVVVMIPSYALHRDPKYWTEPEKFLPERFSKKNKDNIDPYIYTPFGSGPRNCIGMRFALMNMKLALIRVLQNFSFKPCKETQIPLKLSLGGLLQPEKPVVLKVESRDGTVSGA
# Chain of Apoptosis regulator Bcl-2 (Homo sapiens) (P10415 whole entry, looked up): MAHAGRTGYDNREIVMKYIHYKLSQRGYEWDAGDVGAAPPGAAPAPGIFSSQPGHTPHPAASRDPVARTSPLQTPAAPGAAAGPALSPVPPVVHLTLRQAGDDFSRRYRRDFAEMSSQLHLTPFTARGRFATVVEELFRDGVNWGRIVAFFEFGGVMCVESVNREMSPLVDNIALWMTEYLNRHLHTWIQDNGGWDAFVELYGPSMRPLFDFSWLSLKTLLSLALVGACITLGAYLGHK
# Chain of Cytochrome P450 2C19 (Homo sapiens) (P33261 whole entry, looked up): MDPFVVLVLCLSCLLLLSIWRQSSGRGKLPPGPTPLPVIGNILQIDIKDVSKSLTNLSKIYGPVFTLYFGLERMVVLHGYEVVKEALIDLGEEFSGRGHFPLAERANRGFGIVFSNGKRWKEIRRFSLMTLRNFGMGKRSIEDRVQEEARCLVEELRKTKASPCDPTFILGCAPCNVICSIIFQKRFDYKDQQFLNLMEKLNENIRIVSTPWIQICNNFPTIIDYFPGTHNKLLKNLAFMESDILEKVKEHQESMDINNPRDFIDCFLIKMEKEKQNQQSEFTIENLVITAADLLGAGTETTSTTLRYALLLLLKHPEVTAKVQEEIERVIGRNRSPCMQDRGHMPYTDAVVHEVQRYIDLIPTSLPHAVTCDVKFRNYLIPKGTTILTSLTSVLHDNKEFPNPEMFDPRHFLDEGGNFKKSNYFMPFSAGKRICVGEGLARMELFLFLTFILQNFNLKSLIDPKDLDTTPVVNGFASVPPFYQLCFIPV
compound,measurement,setting,value
Cc1c(F)c(F)c(COC(=O)C2C(/C=C(\Cl)C(F)(F)F)C2(C)C)c(F)c1F (stereo not drawn),outcome,[1],inactive
same,outcome,[2],inactive
same,outcome,[3],inactive
same,outcome,[4],inactive
same,outcome,BCL2L11 (gene 10018),inactive
same,outcome,[5],inactive
same,outcome,[6],inactive
same,outcome,[7],inactive
same,outcome,Caspase-3 (Homo sapiens),inactive
same,outcome,[8],inactive
same,outcome,[9],inactive
same,outcome,[10],inactive
same,outcome,[11],inactive
same,outcome,CYP2C8 (gene 1558),inactive
same,outcome,CYP2C9 (gene 1559),inactive
same,AC50,CYP2E1 (gene 1571),72.3 µM (active)
same,outcome,CYP4A11 (gene 1579),inactive
same,outcome,[12],inactive
same,outcome,[13],inactive
C=CC1(C)OC(=O)N(c2cc(Cl)cc(Cl)c2)C1=O (stereo not drawn),outcome,[1],inactive
same,outcome,[2],inactive
same,outcome,[3],inactive
same,outcome,[4],inactive
same,outcome,[5],inactive
same,outcome,[6],inactive
same,outcome,[7],inactive
same,outcome,Caspase-3 (Homo sapiens),inactive
same,outcome,[14],inactive
same,AC50,[8],18.8 µM (active)
same,outcome,[9],inactive
same,AC50,[10],7.99 µM (active)
same,AC50,[11],18.4 µM (active)
same,AC50,CYP2C8 (gene 1558),16.7 µM (active)
same,outcome,CYP2C9 (gene 1559),inactive
same,AC50,CYP2E1 (gene 1571),40.1 µM (active)
same,outcome,CYP4A11 (gene 1579),inactive
same,AC50,[12],13.6 µM (active)
same,outcome,[13],inactive
CCCN(CCC)c1c([N+](=O)[O-])cc(S(N)(=O)=O)cc1[N+](=O)[O-],AC50,[1],74.1 µM (active)
same,outcome,[1],inactive
same,outcome,[2],inactive
same,AC50,[3],80.6 µM (active)
same,outcome,[3],inactive
same,AC50,[4],15.8 µM (active)
same,outcome,[4],inactive
same,outcome,[5],inactive
same,outcome,[6],inactive
same,outcome,[7],inactive
same,AC50,Caspase-3 (Homo sapiens),79.2 µM (active)
same,outcome,Caspase-3 (Homo sapiens),inactive
same,AC50,[8],87.5 µM (active)
same,outcome,[8],inactive
same,AC50,[9],83.3 µM (active) and 79.5 µM (active)
same,outcome,[9],inactive
same,AC50,[10],11.1 µM (active) and 11.9 µM (active) and 10.7 µM (active)
same,AC50,[11],8.44 µM (active) and 84.8 µM (active) and 8.78 µM (active)
same,outcome,CYP2C8 (gene 1558),inactive
same,AC50,CYP2C9 (gene 1559),95 µM (active) and 82 µM (active)
same,outcome,CYP2C9 (gene 1559),inactive
same,AC50,CYP2E1 (gene 1571),15.6 µM (active) and 12.9 µM (active) and 20.1 µM (active)
same,AC50,CYP4A11 (gene 1579),93.5 µM (active) and 15.8 µM (active)
same,outcome,CYP4A11 (gene 1579),inactive
same,AC50,[12],8.79 µM (active) and 12.1 µM (active) and 90.8 µM (active)
same,AC50,[13],93.7 µM (active) and 67.7 µM (active)
same,outcome,[13],inactive
OC(c1ccc(Cl)cc1)(c1cncnc1)c1ccccc1Cl (stereo not drawn),outcome,[1],inactive
same,AC50,[2],66.4 µM (active)
same,outcome,[3],inactive
same,AC50,[4],80 µM (active)
same,AC50,[5],72.9 µM (active)
same,AC50,[6],75.1 µM (active)
same,outcome,[7],inactive
same,outcome,Caspase-3 (Homo sapiens),inactive
same,outcome,[14],inactive
same,AC50,[8],86.6 µM (active)
same,AC50,[9],50 µM (active)
same,AC50,[10],91.3 µM (active)
same,AC50,[11],89.6 µM (active)
same,AC50,CYP2C8 (gene 1558),83.6 µM (active)
same,AC50,CYP2C9 (gene 1559),83.7 µM (active)
same,AC50,CYP2E1 (gene 1571),46.7 µM (active)
same,AC50,CYP4A11 (gene 1579),70.4 µM (active)
same,AC50,[12],11.4 µM (active)
same,AC50,[13],71.8 µM (active)
CCCCNC(=O)n1c(NC(=O)OC)nc2ccccc21,outcome,[1],inactive
same,outcome,[2],inactive
same,outcome,[3],inactive
same,outcome,[4],inactive
same,outcome,[5],inactive
same,outcome,[6],inactive
same,outcome,[7],inactive
same,outcome,Caspase-3 (Homo sapiens),inactive
same,outcome,[14],inactive
same,AC50,[8],20.7 µM (active)
same,outcome,[9],inactive
same,outcome,[10],inactive
same,outcome,[11],inactive
same,outcome,CYP2C8 (gene 1558),inactive
same,outcome,CYP2C9 (gene 1559),inactive
same,outcome,CYP2E1 (gene 1571),inactive
same,outcome,CYP4A11 (gene 1579),inactive
same,outcome,[12],inactive
same,outcome,[13],inactive
